Measured values: the supplement of paper PMC12067093, “Discovery and optimisation of a covalent ligand for TRIM25 and its application to targeted protein ubiquitination” (Chemical Science, 2025)
Targets with the largest changes are over-represented here; the source holds about 21,000 in all.

Compound: Cc1cc(ccc1-c1ccccc1)C(=O)N1CCCN(CC1)C(=O)CCl [compound 10]
Assay: probe-labelled cysteine peptide fold change vs DMSO (competition) (log2 fold change); higher = less target engagement (more negative = stronger competition)
Settings: THP-1, incubation time: 4 h
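Also: competitive profiling in live THP-1 cells: cysteine peptides tagged with an iodoacetamide desthiobiotin (IA-DTB) probe, intensity after compound treatment relative to DMSO-treated cells.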

Sequence of UniProt Q96BW5 (Q96BW5 whole entry, looked up): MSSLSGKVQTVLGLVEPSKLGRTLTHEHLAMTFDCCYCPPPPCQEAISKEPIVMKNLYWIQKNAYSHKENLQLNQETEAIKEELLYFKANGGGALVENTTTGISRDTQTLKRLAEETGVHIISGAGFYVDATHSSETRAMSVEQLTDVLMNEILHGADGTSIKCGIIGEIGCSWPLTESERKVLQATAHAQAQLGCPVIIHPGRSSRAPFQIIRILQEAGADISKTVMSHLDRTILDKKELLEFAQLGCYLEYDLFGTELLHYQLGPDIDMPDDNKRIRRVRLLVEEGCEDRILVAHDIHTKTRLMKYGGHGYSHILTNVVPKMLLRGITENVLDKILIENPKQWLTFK
Sequence of UniProt O60678 (O60678 whole entry, looked up): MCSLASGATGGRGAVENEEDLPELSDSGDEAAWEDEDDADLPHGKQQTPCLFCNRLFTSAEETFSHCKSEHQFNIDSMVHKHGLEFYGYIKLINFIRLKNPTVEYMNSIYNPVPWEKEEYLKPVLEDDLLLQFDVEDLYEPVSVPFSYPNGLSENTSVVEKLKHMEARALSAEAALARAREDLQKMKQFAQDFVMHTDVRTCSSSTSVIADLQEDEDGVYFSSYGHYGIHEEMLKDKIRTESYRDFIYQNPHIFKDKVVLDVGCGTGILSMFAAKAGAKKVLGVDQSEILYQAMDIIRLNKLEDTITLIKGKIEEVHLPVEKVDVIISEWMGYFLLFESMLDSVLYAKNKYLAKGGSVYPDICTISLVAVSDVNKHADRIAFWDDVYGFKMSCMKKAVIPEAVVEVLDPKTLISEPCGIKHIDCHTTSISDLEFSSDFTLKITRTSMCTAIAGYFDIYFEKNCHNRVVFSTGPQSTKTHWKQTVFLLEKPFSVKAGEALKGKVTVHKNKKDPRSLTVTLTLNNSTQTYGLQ
Sequence of UniProt Q9Y4B4 (Q9Y4B4 whole entry, looked up): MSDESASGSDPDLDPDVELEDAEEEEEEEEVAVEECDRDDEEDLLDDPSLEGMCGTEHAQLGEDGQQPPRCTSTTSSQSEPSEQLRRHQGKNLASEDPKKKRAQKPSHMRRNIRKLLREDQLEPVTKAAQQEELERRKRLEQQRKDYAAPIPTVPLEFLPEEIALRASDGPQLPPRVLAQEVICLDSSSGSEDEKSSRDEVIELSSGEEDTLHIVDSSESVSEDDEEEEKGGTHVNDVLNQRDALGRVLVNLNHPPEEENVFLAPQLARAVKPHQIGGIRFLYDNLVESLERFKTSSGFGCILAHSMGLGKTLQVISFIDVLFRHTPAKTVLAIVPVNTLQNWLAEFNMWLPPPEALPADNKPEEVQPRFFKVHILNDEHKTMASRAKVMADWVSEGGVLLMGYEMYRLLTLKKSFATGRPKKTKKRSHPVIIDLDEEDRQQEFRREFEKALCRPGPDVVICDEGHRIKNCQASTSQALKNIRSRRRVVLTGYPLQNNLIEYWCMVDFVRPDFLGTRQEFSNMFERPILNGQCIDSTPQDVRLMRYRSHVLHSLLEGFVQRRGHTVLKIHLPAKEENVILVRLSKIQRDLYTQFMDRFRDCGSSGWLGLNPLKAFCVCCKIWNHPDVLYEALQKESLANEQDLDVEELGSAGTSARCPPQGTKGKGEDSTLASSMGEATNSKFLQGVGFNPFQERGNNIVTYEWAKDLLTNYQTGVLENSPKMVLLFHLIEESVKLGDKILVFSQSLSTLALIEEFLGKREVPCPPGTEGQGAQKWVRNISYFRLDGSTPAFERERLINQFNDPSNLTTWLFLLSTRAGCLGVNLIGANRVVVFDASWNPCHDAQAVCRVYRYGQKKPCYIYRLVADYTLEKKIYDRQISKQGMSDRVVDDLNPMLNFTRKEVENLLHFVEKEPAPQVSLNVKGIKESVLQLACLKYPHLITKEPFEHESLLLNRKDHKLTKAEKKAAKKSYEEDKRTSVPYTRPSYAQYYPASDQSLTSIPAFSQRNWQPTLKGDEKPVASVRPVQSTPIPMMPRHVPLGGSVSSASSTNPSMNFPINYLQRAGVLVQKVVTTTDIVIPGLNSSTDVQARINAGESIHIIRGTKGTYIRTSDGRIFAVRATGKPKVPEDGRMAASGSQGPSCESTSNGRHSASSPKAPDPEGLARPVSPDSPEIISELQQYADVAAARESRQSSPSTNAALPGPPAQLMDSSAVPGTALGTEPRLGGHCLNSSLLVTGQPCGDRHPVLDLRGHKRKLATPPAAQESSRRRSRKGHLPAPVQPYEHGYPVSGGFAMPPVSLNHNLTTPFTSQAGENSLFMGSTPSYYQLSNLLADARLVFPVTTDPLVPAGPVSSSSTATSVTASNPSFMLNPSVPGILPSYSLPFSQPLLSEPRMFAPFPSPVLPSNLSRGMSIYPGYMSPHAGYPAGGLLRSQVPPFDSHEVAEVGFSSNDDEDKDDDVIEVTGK
Sequence of UniProt O14818 (O14818 whole entry, looked up): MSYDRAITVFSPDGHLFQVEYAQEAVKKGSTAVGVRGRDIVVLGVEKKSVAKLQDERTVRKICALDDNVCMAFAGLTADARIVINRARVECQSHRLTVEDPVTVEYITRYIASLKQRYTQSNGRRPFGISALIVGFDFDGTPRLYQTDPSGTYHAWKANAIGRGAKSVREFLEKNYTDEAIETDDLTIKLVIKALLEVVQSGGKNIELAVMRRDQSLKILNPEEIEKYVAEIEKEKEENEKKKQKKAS
Sequence of UniProt Q9UMS4 (Q9UMS4 whole entry, looked up): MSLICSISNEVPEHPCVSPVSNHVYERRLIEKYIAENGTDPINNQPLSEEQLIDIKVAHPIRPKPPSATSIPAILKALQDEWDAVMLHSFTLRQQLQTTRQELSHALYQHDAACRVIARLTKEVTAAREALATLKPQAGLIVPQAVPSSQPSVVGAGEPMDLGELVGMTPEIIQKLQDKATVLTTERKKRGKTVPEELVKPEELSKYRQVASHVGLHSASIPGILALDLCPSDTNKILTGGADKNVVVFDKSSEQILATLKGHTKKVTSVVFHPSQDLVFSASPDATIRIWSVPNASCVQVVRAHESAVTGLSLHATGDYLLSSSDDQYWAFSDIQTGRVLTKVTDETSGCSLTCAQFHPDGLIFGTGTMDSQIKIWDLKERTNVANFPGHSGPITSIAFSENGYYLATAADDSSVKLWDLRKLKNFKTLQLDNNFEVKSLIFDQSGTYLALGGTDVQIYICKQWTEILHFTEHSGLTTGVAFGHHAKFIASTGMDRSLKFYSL

Row | Target | probe-labelled cysteine peptide fold change (10 µM) | probe-labelled cysteine peptide fold change (50 µM)
1 | PTER_Q96BW5_196_VLQATAHAQAQLGCPVIIHPGR (UniProt Q96BW5) | 0.2 | 0.329
2 | PRPF19_Q9UMS4_5+16_SLICSISNEVPEHPCVSPVSNHVYER (UniProt Q9UMS4) | 0.0585 | 0.103
3 | PRMT3_O60678_67_LFTSAEETFSHCK (UniProt O60678) | 0.049 | 0.0747
4 | RABGAP1L_Q5R372_665_NNFEDLHCK (UniProt Q5R372) | 0.206 | 0.197
5 | RAD54L2_Q9Y4B4_618_AFCVCCK (UniProt Q9Y4B4) | -0.173 | -0.639
6 | PSMA7_O14818_91_ARVECQSHR (UniProt O14818) | -0.0556 | 0.107
